Screening data from PubChem BioAssay.
Hits are enriched below; roughly 1.4% of the tested compounds scored in any of these assays.
S1P2 ag – activates the human S1P2 receptor; 97,000 compounds, 0.46% hits; activation, % at 4.5 µM; O95136; S1P2-expressing cell line, agonist reporter read-out; in the data active = activation above about 16%;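 note: 0% = vehicle low control and 100% = maximal reference agonist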
S1P2 antag – antagonists of human S1P2 receptor | cell-based S1P2 antagonist assay, inhibition at 5 uM | 97,000 compounds, 0.21% hits | inhibition, % at 5 µM | O95136; in the data active = inhibition above about 45%;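 note: CRE beta-lactamase reporter cells expressing human S1P2 stimulated with S1P; 0% = agonist at EC80 alone and 100% = agonist plus reference antagonist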
CD11b adhes inh – inhibitors of human CD11b/CD18 binding to fibrinogen. K562 CD11b/CD18 adhesion to fibrinogen, ATPlite luminescence; Mn2+ added to activate the integrin. inhibition, % at 10 µM. 93,000 compounds, 0.54% hits. AID 1497;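 active = primary inhibition of 50% or more at 10 µM, then 40% or more on retest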
Target sequence (P05107 whole entry, looked up, other chains not shown): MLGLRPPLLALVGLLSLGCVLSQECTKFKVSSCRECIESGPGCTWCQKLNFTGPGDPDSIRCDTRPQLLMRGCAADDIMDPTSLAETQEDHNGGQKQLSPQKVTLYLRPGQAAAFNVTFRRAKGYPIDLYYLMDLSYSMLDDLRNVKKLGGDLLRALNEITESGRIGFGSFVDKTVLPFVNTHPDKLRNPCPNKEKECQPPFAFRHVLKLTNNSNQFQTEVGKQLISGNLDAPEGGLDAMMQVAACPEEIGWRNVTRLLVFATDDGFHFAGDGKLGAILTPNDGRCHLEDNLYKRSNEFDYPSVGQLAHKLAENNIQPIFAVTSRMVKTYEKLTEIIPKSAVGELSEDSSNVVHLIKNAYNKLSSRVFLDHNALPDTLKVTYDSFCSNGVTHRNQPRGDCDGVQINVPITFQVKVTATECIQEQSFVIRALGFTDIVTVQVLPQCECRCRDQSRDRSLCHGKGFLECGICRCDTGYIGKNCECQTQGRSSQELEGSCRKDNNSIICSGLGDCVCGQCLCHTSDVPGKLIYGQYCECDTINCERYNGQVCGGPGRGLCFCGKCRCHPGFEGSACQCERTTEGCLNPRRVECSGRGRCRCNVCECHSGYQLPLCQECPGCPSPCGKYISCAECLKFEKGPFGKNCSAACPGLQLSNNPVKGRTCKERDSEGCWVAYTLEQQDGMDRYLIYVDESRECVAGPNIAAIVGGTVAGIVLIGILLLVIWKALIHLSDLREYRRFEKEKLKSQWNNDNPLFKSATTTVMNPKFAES
GALR2 blocker – GALR2 (human) receptor antagonism; inhibition, % at 4 µM; GALR2-expressing cells, antagonist mode; AID 828; 140,000 compounds, 0.39% hits;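 note: cells stimulated with galanin 1-16 at roughly its EC80; 0% = agonist challenge control and 100% = basal control without agonist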
Mac1 fbg enh – CD11b/CD18-fibrinogen binding enhancement | P05107+P11215 | K562 CD11b/CD18 adhesion to fibrinogen, ATPlite luminescence | activation, % at 10 µM | 93,000 compounds, 0.07% hits;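 active = 10 µM primary screen giving 50% or more activity, confirmed by 40% or more on retest at that dose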
GALR2 agonist – GALR2 (human) receptor agonism | GALR2-expressing cells, agonist activation read-out | activation, % (no concentration beside the values) | 140,000 compounds, 0.48% hits; in the data active = activation above about 5%, passing the limit was not always enough;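 note: 0% = vehicle buffer wells and 100% = reference agonist at full effect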
GALR2 blk conf – confirmation of human galanin receptor 2 (GALR2) antagonists; shares compounds with GALR2 blocker; 480 compounds, 60% hits; inhibition, % at 4 µM; GALR2-expressing cells, antagonist mode, inhibition;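 note: cells stimulated with galanin at about its EC80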
BLA inhib ctr – inhibits beta-lactamase reporter in GALR2 antagonist counterscreen; shares compounds with GALR2 blocker; CHO NFAT-BLA reporter, beta-lactamase FRET, thapsigargin-stimulated; inhibition, % at 4.2 µM; 480 compounds, 36% hits;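 active = inhibition above the mean inhibition across tested compounds plus 3 SD, cut at about 27% in these data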;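 note: 0% = 500 nM thapsigargin stimulated wells and 100% = unstimulated BSA only wells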
The depositor's hits bear a star; / = not tested or not shown. Cut-off read from the data, not from the text of the source, unless noted: active = inhibition above about 27%; inactive = the rest.

SMILES	S1P2 ag	S1P2 antag	CD11b adhes inh	GALR2 blocker	Mac1 fbg enh	GALR2 agonist	GALR2 blk conf	BLA inhib ctr
Cc1ccccc1Oc1cc(-n2ncc(Cl)c(Cl)c2=O)ncn1	/	/	/	82*	/	-2	97*	103*
COC(=O)c1cnn(-c2cc(Oc3ccccc3)ncn2)c1N	-5	-8	3	0	-3	-2	/	/
CCN1C(=O)C(C)S/C1=N\S(=O)(=O)c1ccc(F)cc1 (stereo not drawn)	/	/	/	-15	/	-1	/	/
O=c1ccc2cc(S(=O)(=O)N3CCN(c4cc(Cl)ccc4Cl)CC3)ccc2o1	-2	8	-9	-4	-3	-2	/	/
COC(=O)CSC1=NS(=O)(=O)c2ccccc21	0	13	69	24	-8	-5	/	/
NC(=O)c1c(-c2ccc(Cl)cc2Cl)csc1NC(=O)Cc1ccccc1	/	/	/	34*	/	0	31*	17
Cc1ccc2nc(N(CCCN(C)C)C(=O)c3cc4ccccc4oc3=O)sc2c1	/	/	/	-17	/	1	/	/
CCOc1cc(-c2nc(-c3ccncc3)no2)cc(OCC)c1OCC	-8	2	10	35*	-6	-5	2	6
CCCCN(C)CC(O)Cn1cc(/C=C/C(=O)c2cccs2)c2ccccc21 (stereo not drawn)	/	/	-21	50*	-4	1	29*	43*
CCN1CCN(Cc2ccc(NC(=O)CC3Oc4ccc(C)cc4NC3=O)cc2)CC1 (stereo not drawn)	-6	16	-12	34*	6	-2	2	3
COc1ccc(/C=N/NC(=O)CSCC(=O)Nc2ccccc2)cc1OC	-2	-7	11	-4	1	-1	/	/
CC1(C)OC(=O)N(CCc2ccccc2)C1(C)O (stereo not drawn)	/	/	-12	31*	4	-3	10	10
Cn1c(=O)c(NCCc2ccccc2)c2c3c(cccc31)C(=O)c1ccccc1-2	-4	29	11	40*	-2	1	38*	42*
CCN(CC)c1ccc(/C=C2/SC(=O)N(C(C)C)C2=O)o1	/	/	/	45*	/	3	3	5
CCCCOC(=O)Cn1c(=N)n(CCC)c2ccccc21	-11	-10	15	7	-5	-2	/	/
O=c1n(CCCN2CCN(c3cccc(Cl)c3)CC2)nc2ccccn12	/	/	/	1	/	-1	/	/
CC(C)(C)c1ccc(S(=O)(=O)NCc2ccc(C(=O)N3CCCC3)cc2)cc1	-11	-3	-11	0	-4	-1	/	/
Oc1sc(C=Nc2ccccc2)c2ccccc12	-6	32	-1	39*	6	-2	30*	28*
O=C(OCn1ncc(Cl)c(Cl)c1=O)c1ccc(F)cc1	-2	80*	/	91*	/	-3	93*	86*
C=CCn1c(COc2ccc(CC)cc2)nnc1SCC(=O)N(C)C1CCS(=O)(=O)C1 (stereo not drawn)	-3	3	-2	5	0	0	/	/
COc1ccc(C(C)(C)C)cc1NC(=O)C1C2C=CC(C2)C1C(=O)O (stereo not drawn)	-9	-3	-9	3	-1	-2	/	/
O=c1[nH][nH]c(-c2ccccc2)c1C=Nc1ccc(Cl)cc1	-3	18	/	29*	/	-3	19	0
Cc1ccccc1Nc1nc2ccccc2s1	/	/	6	9	2	-1	/	/
O=C(Cn1ncc(Cl)c(Cl)c1=O)c1ccc(Cl)cc1	-7	43	/	22	/	-1	/	/
O=C(Cc1ccccc1)NC(=S)Nc1cccc(C(F)(F)F)c1	-2	8	3	-14	0	1	/	/
SMILES	S1P2 ag	S1P2 antag	CD11b adhes inh	GALR2 blocker	Mac1 fbg enh	GALR2 agonist	GALR2 blk conf	BLA inhib ctr
CCOc1cnn(-c2cc(Oc3ccc(C)cc3)ncn2)c(=O)c1Cl	-6	1	-47	28*	-1	-1	3	10
COc1cccc(C2=CC(c3ccc(N(C)C)cc3)n3ncnc3N2)c1 (stereo not drawn)	-1	-8	-11	8	-1	1	/	/
COc1ccc(NC2=Nc3cccc4cccc2c34)cc1	/	/	/	27*	/	0	16	6
CCCCNS(=O)(=O)c1ccc(S(=O)(=O)NCc2ccncc2)cc1	-4	19	/	27*	/	-2	20	13
COc1cccc(-n2nnnc2SCC(=O)Nc2ccc(C(C)=O)cc2)c1	-2	-8	/	20	/	0	/	/
COc1ccc(Nc2cc(C(=O)NCCCN3CCN(C)CC3)c3ccccc3n2)cc1	-3	12	15	4	-5	-2	/	/
CCCCCCCCCCn1c2c(c(=N)c3c1CCC3)CCC2	-5	87*	/	36*	/	-4	30*	57*
Cn1c(CNC(=O)Nc2cccc(Cl)c2)nnc1SCc1ccccc1	-7	33	-2	28*	1	-2	15	8
CC(=O)c1c(C)[nH]c(C(=O)COc2cc(C)ccc2C(C)C)c1C	-1	66*	10	33*	-1	-2	50*	18
Cc1nn(-c2ccc([N+](=O)[O-])cc2)c2c1C(c1cccc(Br)c1)N1C(=N2)C(=O)Nc2ccccc21 (stereo not drawn)	/	/	/	6	/	0	/	/
CCCC(=O)N1c2ccccc2[C@@H](N(C(C)=O)c2ccccc2)C[C@H]1C	1	-2	-16	-7	-1	0	/	/
COc1ccc(N(C(=O)C(C)C)S(=O)(=O)c2cccs2)cc1	-5	-26	8	-7	0	-1	/	/
COc1ccc(NC(=O)/C(Cl)=C(/Cl)S(=O)Cc2ccccc2)cn1 (stereo not drawn)	-7	101*	-24	105*	-3	-3	102*	106*
COc1ccc(OCC(=O)NCc2cccnc2)cc1	-2	-2	-13	10	6	-1	/	/
CCOc1cccc(-c2nnc3sc(COc4ccc(Cl)cc4)nn23)c1	-7	-6	-1	4	-2	1	/	/
Cc1cccc(NC(=O)c2ccccc2NC(=O)C2CCCCC2)c1C	-3	-8	/	42*	/	-2	10	16
O=C(Cn1ncc(Cl)c(Cl)c1=O)NCC1CCCCC1	/	/	/	47*	/	1	33*	18
